Assay results as given in the supplement of paper PMC12669032.
Several values for one entry are separate records, joined by “and”; a condition that tells them apart may be missing. Identical values can stand only once.

Columns and labels:
Assay in all cases: growth AUC relative to DMSO control (median of replicates) (fraction); higher = more growth (less inhibition), active = hit call of the paper
Settings in all cases: 20 µM; 24 h;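 active = AUC reduced over 20% with Padj below 0.05 in at least 2 of 3 replicates; inactive = otherwise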
Coprococcus comes = test system: Coprococcus comes
How it was run: (§1)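 Gut bacterial monocultures in mGAM were treated with 20 µM compound (1% DMSO) and grown anaerobically at 37 °C in round-bottom 96-well plates from OD600 0.05. OD600 was read hourly for 24 h, with the minimum OD set to 0. Area under the growth curve was normalised to the plate median of solvent-only wells, or to row and column medians on the industrial chemical plate. Each value is the median of three biological replicates, each grown on a separate day.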

Escherichia coli ED1a = test system: Escherichia coli ED1a
How it was run: as §1

Escherichia coli IAI1 = test system: Escherichia coli IAI1
How it was run: as §1

Eubacterium rectale = test system: Eubacterium rectale
How it was run: as §1

[1] = test system: Fusobacterium nucleatum subsp. animalis
How it was run: as §1

Lactobacillus gasseri = test system: Lactobacillus gasseri
How it was run: as §1

Lactobacillus paracasei = test system: Lactobacillus paracasei
How it was run: as §1

Odoribacter splanchnicus = test system: Odoribacter splanchnicus
How it was run: as §1

[2] = test system: Parabacteroides distasonis
How it was run: as §1

Parabacteroides merdae = test system: Parabacteroides merdae
How it was run: as §1

Roseburia intestinalis = test system: Roseburia intestinalis
How it was run: as §1

Streptococcus salivarius = test system: Streptococcus salivarius
How it was run: as §1

Measured: growth AUC

Cc1ccccc1[N+](=O)[O-]
inactive: Coprococcus comes 1 | Escherichia coli ED1a 0.997 | Escherichia coli IAI1 0.992 | Eubacterium rectale 1 | [1] 1.03 | Lactobacillus gasseri 1.02 | Lactobacillus paracasei 0.999 | Odoribacter splanchnicus 0.994 | [2] 1.06 | Parabacteroides merdae 0.995 | Roseburia intestinalis 0.969 | Streptococcus salivarius 1.01

CCc1nn(C)c(C(=O)NCc2ccc(Oc3ccc(C)cc3)cc2)c1Cl
inactive: Coprococcus comes 0.959 | Escherichia coli ED1a 0.986 | Escherichia coli IAI1 0.997 | Eubacterium rectale 0.96 | [1] 0.952 | Lactobacillus gasseri 1.1 | Lactobacillus paracasei 0.942 | Odoribacter splanchnicus 0.896 | [2] 0.947 | Parabacteroides merdae 0.975 | Roseburia intestinalis 0.924 | Streptococcus salivarius 0.986

ClC1=C(Cl)C2(Cl)C3C(Cl)C=CC3C1(Cl)C2(Cl)Cl (stereo not drawn)
inactive: Coprococcus comes 0.989 | Escherichia coli ED1a 1.02 | Escherichia coli IAI1 1 | Eubacterium rectale 1.09 | [1] 1.12 | Lactobacillus gasseri 0.856 | Lactobacillus paracasei 0.967 | Odoribacter splanchnicus 0.964 | [2] 0.842 | Parabacteroides merdae 1.02 | Roseburia intestinalis 0.918 | Streptococcus salivarius 0.928

CS(=O)(=O)c1ccc(C(=O)C2C(=O)CCCC2=O)c([N+](=O)[O-])c1
inactive: Coprococcus comes 0.966 | Escherichia coli ED1a 1 | Escherichia coli IAI1 0.985 | Eubacterium rectale 0.882 | [1] 0.97 | Lactobacillus gasseri 1.04 | Lactobacillus paracasei 1.02 | Odoribacter splanchnicus 0.736 | [2] 0.998 | Parabacteroides merdae 0.948 | Roseburia intestinalis 0.976 | Streptococcus salivarius 1.03

N#Cc1c(Cl)c(Cl)c(Cl)c(C#N)c1Cl
active: Lactobacillus gasseri 0.558 | [2] 0.682
inactive: Coprococcus comes 0.974 | Escherichia coli ED1a 0.967 | Escherichia coli IAI1 0.96 | Eubacterium rectale 0.714 | [1] 0.908 | Lactobacillus paracasei 0.872 | Odoribacter splanchnicus 0.927 | Parabacteroides merdae 0.823 | Roseburia intestinalis 0.939 | Streptococcus salivarius 0.88

CC(C)OP(=O)(OC(C)C)SCc1ccccc1
inactive: Coprococcus comes 1.03 | Escherichia coli ED1a 1.01 | Escherichia coli IAI1 0.984 | Eubacterium rectale 1.09 | [1] 1.01 | Lactobacillus gasseri 0.959 | Lactobacillus paracasei 1.01 | Odoribacter splanchnicus 1.05 | [2] 0.866 | Parabacteroides merdae 0.988 | Roseburia intestinalis 0.951 | Streptococcus salivarius 1

CC(=NC#N)N(C)Cc1ccc(Cl)nc1
inactive: Coprococcus comes 1.06 and 0.993 | Escherichia coli ED1a 0.994 and 1 | Escherichia coli IAI1 0.982 and 1.08 | Eubacterium rectale 0.908 and 0.994 | [1] 0.987 and 0.952 | Lactobacillus gasseri 0.985 and 1.03 | Lactobacillus paracasei 1.03 and 0.987 | Odoribacter splanchnicus 1.04 and 1.02 | [2] 1.02 and 1 | Parabacteroides merdae 1.04 and 0.98 | Roseburia intestinalis 0.956 and 1.02 | Streptococcus salivarius 1.05 and 1.06

Oc1c(Cl)ccc(Cl)c1Cl
inactive: Coprococcus comes 0.98 | Escherichia coli ED1a 1.02 | Escherichia coli IAI1 0.985 | Eubacterium rectale 0.969 | [1] 1.05 | Lactobacillus gasseri 0.922 | Lactobacillus paracasei 1.01 | Odoribacter splanchnicus 0.915 | [2] 0.911 | Parabacteroides merdae 0.981 | Roseburia intestinalis 0.951 | Streptococcus salivarius 0.964

CCOP(=S)(OCC)SCS(=O)C(C)(C)C (stereo not drawn)
inactive: Coprococcus comes 1.05 | Escherichia coli ED1a 1.04 | Escherichia coli IAI1 1.01 | Eubacterium rectale 1.01 | [1] 1.07 | Lactobacillus gasseri 0.959 | Lactobacillus paracasei 0.754 | Odoribacter splanchnicus 1.04 | [2] 1.01 | Parabacteroides merdae 1.01 | Roseburia intestinalis 1.04 | Streptococcus salivarius 1.04

CNC(=O)CSP(=O)(OC)OC
inactive: Coprococcus comes 1.04 | Escherichia coli ED1a 1.01 | Escherichia coli IAI1 1.03 | Eubacterium rectale 1.01 | [1] 1.04 | Lactobacillus gasseri 1.06 | Lactobacillus paracasei 1.05 | Odoribacter splanchnicus 1.05 | [2] 1.02 | Parabacteroides merdae 1.01 | Roseburia intestinalis 1.02 | Streptococcus salivarius 1.01

Cc1nc(N(C)C=O)nc(OC(=O)N(C)C)c1C
inactive: Coprococcus comes 0.995 | Escherichia coli ED1a 0.975 | Escherichia coli IAI1 0.954 | Eubacterium rectale 1.03 | [1] 1.06 | Lactobacillus gasseri 0.976 | Lactobacillus paracasei 0.985 | Odoribacter splanchnicus 0.981 | [2] 1.04 | Parabacteroides merdae 0.982 | Roseburia intestinalis 0.964 | Streptococcus salivarius 0.999

CC1(C)OC(c2ccco2)CN1C(=O)C(Cl)Cl (stereo not drawn)
inactive: Coprococcus comes 1.03 | Escherichia coli ED1a 1.01 | Escherichia coli IAI1 0.994 | Eubacterium rectale 0.803 | [1] 0.934 | Lactobacillus gasseri 1.07 | Lactobacillus paracasei 0.976 | Odoribacter splanchnicus 1.05 | [2] 0.99 | Parabacteroides merdae 0.968 | Roseburia intestinalis 1.03 | Streptococcus salivarius 1.01

COCC(=O)N(c1c(C)cccc1C)N1CCOC1=O
inactive: Coprococcus comes 0.939 | Escherichia coli ED1a 0.975 | Escherichia coli IAI1 1.02 | Eubacterium rectale 0.964 | [1] 0.882 | Lactobacillus gasseri 0.914 | Lactobacillus paracasei 0.953 | Odoribacter splanchnicus 0.984 | [2] 1.03 | Parabacteroides merdae 1.01 | Roseburia intestinalis 0.994 | Streptococcus salivarius 1

CCC/C(=N\OCC)C1=C(O)CC(CC(C)SCC)CC1=O (stereo not drawn)
inactive: Coprococcus comes 0.986 | Escherichia coli ED1a 0.986 | Escherichia coli IAI1 0.973 | Eubacterium rectale 0.937 | [1] 0.867 | Lactobacillus gasseri 0.964 | Lactobacillus paracasei 0.978 | Odoribacter splanchnicus 0.979 | [2] 0.991 | Parabacteroides merdae 0.988 | Roseburia intestinalis 1 | Streptococcus salivarius 1.01

O=[N+]([O-])c1c(Cl)c(Cl)c(Cl)c(Cl)c1Cl
inactive: Coprococcus comes 0.821 | Escherichia coli ED1a 1 | Escherichia coli IAI1 1.01 | Eubacterium rectale 0.909 | [1] 0.942 | Lactobacillus gasseri 1.16 | Lactobacillus paracasei 0.945 | Odoribacter splanchnicus 0.946 | [2] 0.969 | Parabacteroides merdae 0.942 | Roseburia intestinalis 0.993 | Streptococcus salivarius 1

O=[N+]([O-])c1ccc(Oc2ccc(C(F)(F)F)cc2[N+](=O)[O-])cc1
inactive: Coprococcus comes 0.856 | Escherichia coli ED1a 0.964 | Escherichia coli IAI1 0.959 | Eubacterium rectale 0.88 | [1] 0.969 | Lactobacillus gasseri 0.977 | Lactobacillus paracasei 0.766 | Odoribacter splanchnicus 0.982 | [2] 0.957 | Parabacteroides merdae 0.953 | Roseburia intestinalis 0.928 | Streptococcus salivarius 0.985

COC(=O)N(C(=O)N1CO[C@@]2(C(=O)OC)Cc3cc(Cl)ccc3C2=N1)c1ccc(OC(F)(F)F)cc1
inactive: Coprococcus comes 0.857 | Escherichia coli ED1a 0.946 | Escherichia coli IAI1 0.939 | Eubacterium rectale 1.09 | [1] 0.92 | Lactobacillus gasseri 0.654 | Lactobacillus paracasei 0.896 | Odoribacter splanchnicus 0.994 | [2] 0.808 | Parabacteroides merdae 0.901 | Roseburia intestinalis 0.907 | Streptococcus salivarius 0.873

CC[C@H](C)[C@H]1O[C@]2(C=C[C@@H]1C)C[C@@H]1C[C@@H](C/C=C(\C)[C@@H](O[C@H]3C[C@H](OC)[C@@H](O[C@H]4C[C@H](OC)[C@@H](NC)[C@H](C)O4)[C@H](C)O3)[C@@H](C)/C=C/C=C3\CO[C@@H]4[C@H](O)C(C)=C[C@@H](C(=O)O1)[C@]34O)O2.O=C(O)c1ccccc1
inactive: Escherichia coli ED1a 0.974 | Escherichia coli IAI1 0.95 | Eubacterium rectale 0.865 | [1] 0.758 | Lactobacillus paracasei 0.597 | Odoribacter splanchnicus 1.06
active: Coprococcus comes 0.156 | Lactobacillus gasseri 0.714 | [2] 0.0402 | Parabacteroides merdae 0.345 | Roseburia intestinalis 0.0307 | Streptococcus salivarius 0.798

COP(N)(=S)Oc1ccccc1C(=O)OC(C)C (stereo not drawn)
inactive: Coprococcus comes 1.03 | Escherichia coli ED1a 0.969 | Escherichia coli IAI1 0.982 | Eubacterium rectale 1.04 | [1] 0.97 | Lactobacillus gasseri 0.906 | Lactobacillus paracasei 0.944 | Odoribacter splanchnicus 0.898 | [2] 0.877 | Parabacteroides merdae 0.986 | Roseburia intestinalis 1.07 | Streptococcus salivarius 0.991

COP(=S)(OC)Oc1ccc([N+](=O)[O-])c(C)c1
inactive: Coprococcus comes 0.982 | Escherichia coli ED1a 0.986 | Escherichia coli IAI1 0.979 | Eubacterium rectale 1.1 | [1] 0.994 | Lactobacillus gasseri 1.01 | Lactobacillus paracasei 1.01 | Odoribacter splanchnicus 0.962 | [2] 0.89 | Parabacteroides merdae 0.944 | Roseburia intestinalis 0.949 | Streptococcus salivarius 0.991

CC(=O)O.NC(N)=NCCCCCCCCNCCCCCCCCN=C(N)N
active: Coprococcus comes 0.64 | Eubacterium rectale 0.0294 | Odoribacter splanchnicus 0.0478 | [2] 0.132 | Parabacteroides merdae 0.0209 | Roseburia intestinalis 0.039 | Streptococcus salivarius 0.474
inactive: Escherichia coli ED1a 1 | Escherichia coli IAI1 0.928 | [1] 0.871 | Lactobacillus gasseri 0.874 | Lactobacillus paracasei 0.961

COP(=S)(OC)Oc1ccc(C#N)cc1
inactive: Coprococcus comes 1.04 | Escherichia coli ED1a 1.04 | Escherichia coli IAI1 1.02 | Eubacterium rectale 1.11 | [1] 1.04 | Lactobacillus gasseri 1.03 | Lactobacillus paracasei 1 | Odoribacter splanchnicus 1.02 | [2] 1.07 | Parabacteroides merdae 1 | Roseburia intestinalis 1.06 | Streptococcus salivarius 0.959

COC[C@H](C)N(C(=O)CCl)c1c(C)csc1C
inactive: Coprococcus comes 1 | Escherichia coli ED1a 0.985 | Escherichia coli IAI1 0.981 | Eubacterium rectale 1.17 | [1] 0.988 | Lactobacillus gasseri 0.922 | Lactobacillus paracasei 0.95 | Odoribacter splanchnicus 0.976 | [2] 0.963 | Parabacteroides merdae 0.956 | Roseburia intestinalis 0.966 | Streptococcus salivarius 1.04

O=C(Nc1ccccc1-c1ccc(Cl)cc1)c1cccnc1Cl
inactive: Coprococcus comes 1 | Escherichia coli ED1a 0.981 | Escherichia coli IAI1 1.01 | Eubacterium rectale 0.968 | [1] 0.956 | Lactobacillus gasseri 1.08 | Lactobacillus paracasei 0.972 | Odoribacter splanchnicus 0.86 | [2] 0.839 | Parabacteroides merdae 0.998 | Roseburia intestinalis 1.01 | Streptococcus salivarius 1.01
